Bioassay records as filed in PubChem.
The full list was thinned out, with hits kept by preference.
Pf Dd2 inh – Plasmodium falciparum Dd2 growth inhibition | P. falciparum Dd2 growth, SYBR Green, 72 h | Potency, µM (doses to about 28.9 µM), for the others: top-dose activity, negative = inhibition, hits mostly inhibitors | 4.3% of 120,000 active; active means well fitted inhibition curve with a large enough effect;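 further: plate controls were DMSO vehicle for no effect and reference drug for full effect; nearly all actives have a fitted effect of over 65% in size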
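Infected erythrocytes (Dd2, 0.3% parasitemia, 2.5% hematocrit final) are added to compound in RPMI-1640/Albumax II medium, grown 72 h at 37C in low oxygen, then lysed with saponin/Triton-X containing SYBR Green and read by fluorescence.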
* marks the source's active call; other numbers are inactive results; i = inactive; [ ] = another dose, or the depositor's remark. Potency means the concentration at half of the fitted maximal effect.

SMILES	Pf Dd2 inh
CN1C(=O)C2(CCN(C(=O)CCn3cnnn3)CC2)c2ccccc21	i
Cc1cccc(NC(=O)N2CCC(CN3CCC(C)CC3)CC2)c1C	-11%
O=C(c1ccccc1F)N1CCC2(CC1)SCC(=O)N2c1ccc(Cl)cc1	i
O=C(CCc1ccc2c(c1)CCO2)Nc1ccc2c(c1)C(=O)N1CCC[C@H]1C(=O)N2	-14%
c1ccc2c(c1)OCC(CCNc1ncncn1)O2 (configuration not stated)	4%
COCCN1Cc2ccc(Nc3ccc(OC)cc3)nc2C(C)(C(=O)NC(C)C)C1 (configuration not stated)	13µM*
CCn1cc(C(=O)N2C[C@@H](COC)[C@H](c3nc(C)no3)C2)cn1	24%
Cc1ccc(CSc2nc3cc(C(=O)NC4CCCC4)ccc3c(=O)n2Cc2ccccc2)cc1	16%
Clc1cccc(CN2CC[C@H](c3nc4ccccc4[nH]3)C2)c1	i
CCc1ccccc1Nc1nn2c(=O)c3ccc(C(=O)NCc4cccs4)cc3nc2s1	14µM*
Cc1ncsc1CN1CCCN(S(C)(=O)=O)C(c2ccccc2)CC(=O)NCC1 (configuration not stated)	0%
C=CCCC(CN1CCOCC1)Oc1ccc(-c2ccccc2)nn1 (configuration not stated)	-12%
Cn1c(CO[C@H]2CN(Cc3ccc(C#N)cc3)C[C@H]2F)nc2ccccc21	i
NC(=O)[C@@H](Cc1c[nH]c2ccccc12)NC(=O)[C@@H]1CN(C(=O)Nc2ccccc2)CCN1C(=O)C1CCCCC1	i
CCc1ccc(NC(=O)c2ccc(Cn3nc(N4CCN(c5ccccc5)CC4)ccc3=O)o2)cc1	11µM*
CCC(=O)N1Cc2ccccc2OC2(CCN(C)CC2)C1	i
COc1c(Cl)cc(C(=O)Nc2cc(-c3nc4ccccc4[nH]3)ccc2C)cc1Cl	-28%
Cc1noc(-c2cn(C3CCN(C(=O)c4ccoc4)C3)nn2)n1 (configuration not stated)	i
Cc1cnn(CC(=O)N2CCc3nn(Cc4ccccc4)c(=O)n3CC2)c1	13%
CN1CCN(c2ccc(-c3cn(C)c(=O)n4cc(CNc5ccccc5)nc34)cn2)CC1	-14%[44.1 µM]
COc1ccccc1CC(=O)N1CCCc2ncc(C(=O)N3CCC(OC)CC3)cc21	1%[44.1 µM]
Cc1ccc(NC(=O)N[C@H]2C[C@@](O)(C(=O)N[C@H](Cc3ccccc3)C(N)=O)C[C@@H](O)[C@@H]2O)cc1	-23%
COc1ccc(C(=O)N2CC(c3nnc(-c4ccncc4)o3)C3(CCOCC3)C2)cc1 (configuration not stated)	-21%
CC1=NOC2(CCN(Cc3ccccn3)CC2)C1	i
O=C(N[C@H]1CCN2C(=O)c3ccccc3NC(=O)[C@@H]2C1)C1CCCC1	-12%[44.1 µM]
SMILES	Pf Dd2 inh
CS(=O)(=O)c1ccc(CN2CCCC(Cc3nc4ccccc4[nH]3)C2)cc1 (configuration not stated)	i
O=C(c1ccc2c(c1)N(Cc1ccccc1F)C(=O)c1ccccc1S2(=O)=O)N1CCCCCC1	i
COc1cc(C(=O)N2[C@@H]3CC[C@H]2CC(NC(=O)c2ccncc2)C3)cc(OC)c1OC (some centres not stated)	i
CCC(=O)N1CCc2cc(Br)cc(S(=O)(=O)CCC(=O)NCCc3ccccc3Cl)c21	11µM*
Cc1ccc(C(=O)N2C[C@@H](COCC(N)=O)[C@H](c3ccncc3)C2)cc1	5%
CN1CCN(c2ccc(-c3noc([C@@H]4CCCN4Cc4ccccc4)n3)cn2)CC1	7.9µM*
CCNC(=O)c1ccc(-c2cc(NC3CCCC3)nc3[nH]ccc23)nc1	10µM*
Cc1ccc(C(=O)N2C[C@@H](CO)[C@H](c3ccccn3)C2)c(C)c1	-2%
CC(C)(C)c1ccc(NC(=O)O[C@@H]2CO[C@H]3[C@@H]2OC[C@@H]3Nc2nccc(C(C)(C)C)n2)cc1	i
CNc1ccc(-c2noc([C@@H]3CCCN3Cc3ccc(CO)o3)n2)cn1	i
CCN(CC)S(=O)(=O)c1ccc(C(=O)NCCSc2c(-c3ccc(OC)cc3)[nH]c3ccccc23)cc1	7.9µM*
COc1cccc(-c2cc(C(=O)Nc3ccc(Br)c(C)c3)[nH]n2)c1	-26%
CN1CC(c2ccccc2)CC2(CCN(C(=O)CCN3CCCC3=O)CC2)C1 (configuration not stated)	-12%
COC(=O)[C@@H]1Cc2ncn(Cc3ccccc3)c2CN1S(=O)(=O)Cc1ccccc1	11µM*
COCc1cc(C[C@H]2CNCC[C@H]2CC(=O)NCc2ccccc2OC)no1	i
COCCCNC(=O)CCC[C@@H]1[C@H]2CCCN3CCC[C@@H](CN1C(=O)c1cccnc1)[C@@H]23	9%
CCOC(=O)C1=C(C)N=C2SC=C(CC(=O)N3CCC(C)CC3)N2C1c1cccc(OC)c1 (configuration not stated)	-18%
Cc1ccc(C(=O)N2CCC(n3cc(-c4nc(C)no4)nn3)CC2)cc1	32%
CCCCCn1c(=O)[nH]c2cc(C(=O)N3CCN(c4ccccc4F)CC3)ccc2c1=O	-13%
CC(=O)N1CCOc2cc(S(=O)(=O)Nc3cc(C(F)(F)F)ccc3Cl)c(C)cc21	26%
COc1ncccc1-c1cc(-c2c(C)noc2C)cc2c1C(=O)N(C)C2=O	i
